Reference: PubChem BioAssay
A number with no mark means an inactive call. Unless noted, how the calls were made is not given here.

Experiment: cell viability in Huh7 cells, primary screen, cytotoxicity control for HCV replication inhibitor project, CellTiter-Glo luminescence, basal, 48 h (AID 1143);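 further: Huh7 hepatoma cells carrying a hepatitis C replication reporter with no stimulus; test concentration not given here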
Conditions: Huh7 HCV replicon, higher = more signal, called active from +8 up or from −8 down

**Q.** For `COCCCNC(=O)[C@]1(Cc2ccccc2CN=[N+]=[N-])N=C(c2ccc(OCCCO)cc2)O[C@@H]1c1ccccc1`, which z-score is on record?
**A.** -4.93

**Q.** For `C=CCC(OC(C)=O)[C@@H]1[C@@H](N(Cc2cc3ccccc3o2)C(=O)Cc2ccc(F)cc2)c2cc(OCCCO)ccc2N1C(=O)c1ccc2ccccc2n1` (stereo not given in full), which z-score is on record?
**A.** 0.252

**Q.** With `CCN(CC)c1ccc(N2CC=CC34O[C@@H]5/C=C\CCC(C)OC(=O)C5[C@H]3C(=O)N(CCO)[C@@H]4C2=O)cc1` (stereo not given in full) as the molecule, how does the z-score read?
**A.** -1.33

**Q.** For `CCOC(=O)C[C@H]1[C@H](OC(=O)Cc2ccc3c(c2)OCO3)[C@@H](NC(=O)Cc2ccc(OC)cc2)c2cc(OCCCO)ccc2N1C(=O)c1ccccc1`, which z-score is on record?
**A.** -0.0801

Experiment: P. aeruginosa biofilm formation inhibitors, primary screen, PAO1 strain, BacTiter-Glo luminescence, LB-PBS (AID 1144)
Conditions: 12 h, higher = more signal

**Q.** With `O=C1O[C@@H](c2ccccc2)[C@@H](c2ccccc2)N2[C@@H](c3ccccc3OCCO)[C@]3(C(=O)Nc4ccccc43)[C@@H](C(=O)NC[C@H](O)c3ccccc3)[C@H]12` as the molecule, how does the z-score read?
**A.** -0.668

**Q.** For `COCCOC(=O)N1C(=O)[C@@]2(c3cc(C#CC4=CCCCC4)ccc31)[C@H](c1ccccc1OCCO)N1[C@H](c3ccccc3)[C@H](c3ccccc3)OC(=O)[C@H]1[C@@H]2C(=O)N1CCc2cc(OC)c(OC)cc2C1`, which z-score is on record?
**A.** -0.455

**Q.** For `Cc1ccc(S[C@]2(C(=O)NC3CC3)CC(=O)N(Cc3ccccc3Cl)[C@@H]2c2ccc(CO)cc2I)cc1`, which z-score is on record?
**A.** -0.637

**Q.** Which z-score does the source give for `CC(C)CN1C(=O)[C@@]2(Cc3ccccc31)c1ccccc1C(=O)N(Cc1ccccc1C(F)(F)F)[C@H]2c1ccc(CO)cc1` here?
**A.** -1.53

**Q.** For `CCCN1C(=O)[C@]2(Cc3ccccc3)N=C(c3ccc(OCCCO)cc3)O[C@@H]2c2ccccc21`, which z-score is on record?
**A.** -0.204

**Q.** Which z-score does the source give for `C[C@]1(C(=O)NC2CC2)c2ccccc2C(=O)N(Cc2ccc(OC(F)(F)F)cc2)[C@H]1c1ccc(CO)cc1` here?
**A.** 0.244

**Q.** Which z-score does the source give for `NC(=O)NCC#Cc1ccc2c(c1)[C@]1(C(=O)N2)[C@H](C(=O)O)[C@H]2C(=O)O[C@H](c3ccccc3)[C@H](c3ccccc3)N2[C@@H]1c1ccccc1OCCO` here?
**A.** -1.26

**Q.** With `Cc1ccc(S[C@]2(C(=O)NCCN3CCOCC3)CC(=O)N(Cc3ccccc3C(F)(F)F)[C@@H]2c2ccc(CO)cc2I)cc1` as the molecule, how does the z-score read?
**A.** -0.487

**Q.** Which z-score does the source give for `Cc1ccc(S[C@]2(C(=O)NCc3ccccc3)CC(=O)N(C(C)C)[C@@H]2c2ccc(CO)cc2I)cc1` here?
**A.** 0.201

**Q.** Which z-score does the source give for `NC(=O)NCC#Cc1ccc2c(c1)[C@]1(C(=O)N2)[C@H](C(=O)Nc2nc3ccccc3s2)[C@H]2C(=O)O[C@H](c3ccccc3)[C@H](c3ccccc3)N2[C@@H]1c1ccc(O)cc1` here?
**A.** 0.688

**Q.** For `O=C1NC(=O)C2C1C=CC(C(O)c1ccc(Br)cc1)N2Nc1ccccn1` (stereo not given), which z-score is on record?
**A.** -1.45

**Q.** Which z-score does the source give for `[N-]=[N+]=Nc1ccccc1[C@H]1OC(c2ccc(OCCCO)cc2)=N[C@@]1(CCS(=O)(=O)c1ccccc1)C(=O)N1CCCCC1` here?
**A.** -1.21

**Q.** With `CC(C)C(CO)N1C(=O)[C@]2(C)C3C(=O)OCCC/C=C\[C@H]3OC23C=CCN(c2ccc(Cl)cc2)C(=O)[C@@H]13` (stereo not given in full) as the molecule, how does the z-score read?
**A.** 1.25

**Q.** Which z-score does the source give for `C=C[C@@H](C)[C@H](OC(=O)Nc1ccc(SC)cc1)c1ccc(OCCO)cc1` here?
**A.** -1.37

**Q.** Which z-score does the source give for `[N-]=[N+]=NCc1ccccc1C[C@@]1(C(=O)NCCN2CCOCC2)N=C(c2ccc(OCCCO)cc2)O[C@@H]1c1ccccc1N=[N+]=[N-]` here?
**A.** -0.503

**Q.** For `CC(=O)N1Cc2ccccc2C[C@]2(N=C(c3ccc(OCCCO)cc3)O[C@@H]2c2ccccc2)C1=O`, which z-score is on record?
**A.** -0.497

**Q.** Which z-score does the source give for `O=C1c2ccccc2[C@](Cc2ccccc2I)(C(=O)NCCN2CCOCC2)[C@H](c2ccc(CO)cc2)N1Cc1ccccc1` here?
**A.** 0.536

**Q.** For `Cc1ccc(S[C@]2(C(=O)NC(C)C)CC(=O)N(Cc3ccccc3C(F)(F)F)[C@@H]2c2ccc(CO)cc2I)cc1`, which z-score is on record?
**A.** -0.9

**Q.** For `CCOC(=O)[C@H]1C/C=C/C[C@H](C(=O)OCC)C(=O)O[C@H]2[C@@H](OC)O[C@H](CO)[C@@H](OC(=O)Nc3ccc(OC)cc3)[C@@H]2OC1=O`, which z-score is on record?
**A.** 0.29

**Q.** For `C[C@]1(C(=O)NCCN2CCOCC2)c2ccccc2C(=O)N(Cc2ccc(OC(F)(F)F)cc2)[C@H]1c1ccc(CO)cc1`, which z-score is on record?
**A.** -0.67

**Q.** With `C=CC[C@]1(C(=O)N(C)C)N=C(c2ccc(OCCCO)cc2)O[C@H]1c1ccccc1N=[N+]=[N-]` as the molecule, how does the z-score read?
**A.** 0.00404

**Q.** With `COc1ccc([Si](C)(C)[C@H]2[C@H](CCO)O[C@@]3(C(=O)N(Cc4cccc(N5CCCCC5=O)c4)c4ccccc43)[C@@H]2C)cc1` as the molecule, how does the z-score read?
**A.** -1.05

**Q.** For `C=CC[C@H](OC(=O)Nc1ccc(OC)cc1)c1ccc(O)c2ccccc12`, which z-score is on record?
**A.** -1.4

**Q.** With `CC(C)N1CC=CC23O[C@@H]4C=CCOC(=O)[C@@H]4[C@H]2C(=O)N(C(C)CO)[C@@H]3C1=O` (stereo not given in full) as the molecule, how does the z-score read?
**A.** 0.995

**Q.** With `COCCOC(=O)N1C(=O)[C@@]2(c3cc(C#CCNC(N)=O)ccc31)[C@H](C(=O)N1CCCCCCC1)[C@H]1C(=O)O[C@H](c3ccccc3)[C@H](c3ccccc3)N1[C@@H]2c1ccc(O)cc1` as the molecule, how does the z-score read?
**A.** 0.942

**Q.** For `COc1ccc(C(O)C2C=CC3C(=O)N(c4ccccc4)C(=O)C3N2Nc2ccccc2)cc1OCc1ccccc1` (stereo not given), which z-score is on record?
**A.** -1.12

**Q.** With `C=CC[C@@H](OC(=O)Nc1ccc(OC)cc1)c1ccc(OCCO)cc1` as the molecule, how does the z-score read?
**A.** -0.542

**Q.** With `O=C1O[C@@H](c2ccccc2)[C@@H](c2ccccc2)N2[C@@H](c3ccc(O)cc3)[C@]3(C(=O)Nc4ccccc43)[C@@H](C(=O)Nc3nc4ccccc4s3)[C@H]12` as the molecule, how does the z-score read?
**A.** -1.87

**Q.** Which z-score does the source give for `COCCCNC(=O)[C@]1(Cc2ccccc2N=[N+]=[N-])N=C(c2ccc(OCCCO)cc2)O[C@@H]1c1ccccc1N=[N+]=[N-]` here?
**A.** 0.524

**Q.** Which z-score does the source give for `O=C1OC[C@@H](c2ccccc2)N2CC(/C=C/c3ccccc3)=CC12` (stereo not given in full) here?
**A.** 0.476

**Q.** Which z-score does the source give for `CC(C)CNC(=O)[C@@]1(c2ccc([N+](=O)[O-])cc2)CC(=O)N(C2CCCCC2)[C@@H]1c1ccc(CO)cc1I` here?
**A.** 0.363

**Q.** With `COCCOC(=O)N1C(=O)[C@@]2(c3cc(C#Cc4ccc(OC)cc4)ccc31)[C@H](C(=O)N1CCCCCCC1)[C@H]1C(=O)O[C@H](c3ccccc3)[C@H](c3ccccc3)N1[C@@H]2c1ccc(O)cc1` as the molecule, how does the z-score read?
**A.** -1.11

**Q.** With `COCCCNC(=O)[C@]1(Cc2ccccc2CN=[N+]=[N-])N=C(c2ccc(OCCCO)cc2)O[C@@H]1c1ccccc1` as the molecule, how does the z-score read?
**A.** -0.436

**Q.** For `C=CCC(OC(C)=O)[C@@H]1[C@@H](N(Cc2cc3ccccc3o2)C(=O)Cc2ccc(F)cc2)c2cc(OCCCO)ccc2N1C(=O)c1ccc2ccccc2n1` (stereo not given in full), which z-score is on record?
**A.** -0.398

**Q.** With `CCN(CC)c1ccc(N2CC=CC34O[C@@H]5/C=C\CCC(C)OC(=O)C5[C@H]3C(=O)N(CCO)[C@@H]4C2=O)cc1` (stereo not given in full) as the molecule, how does the z-score read?
**A.** 0.655

**Q.** With `CCOC(=O)C[C@H]1[C@H](OC(=O)Cc2ccc3c(c2)OCO3)[C@@H](NC(=O)Cc2ccc(OC)cc2)c2cc(OCCCO)ccc2N1C(=O)c1ccccc1` as the molecule, how does the z-score read?
**A.** -0.112
